Among the data in PubChem BioAssay (NCATS) are Potency values, retold here.

Inconclusive results are not listed. Where a call stands in place of a potency, no number is given. Activity calls are given as the source filed them. Calls come from the whole dose curve; as a rule, active = well fitted activation curve with a large enough effect in the main read-out, with a control signal flat (not every such curve was filed as active); inconclusive = small, poorly fitted or top-dose-only effect, or effect the other way, or a change in a side signal; inactive = flat fitted curve, though single readings scatter.

The target of this test is 3',5'-cyclic-AMP phosphodiesterase 4B (Homo sapiens) (UniProt Q07343). The experiment in a line: qHTS Assay for Inhibitors of PDE-IV (AID 607). The settings on record: HEK293 ACTOne CNG channel cells, membrane potential fluorescence; series mostly up to 22.9 µM. The gist of the method: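 The readout is membrane depolarisation from a cAMP-sensing CNG channel, detected with a potential dye at ex 535/em 590. Cells were HEK293-derived (endogenous PDE-IV) at 1000 cells/well, titrated up to 22.9 uM final.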
3',5'-cyclic-AMP phosphodiesterase 4B (Homo sapiens), sequence (Q07343 whole entry, looked up): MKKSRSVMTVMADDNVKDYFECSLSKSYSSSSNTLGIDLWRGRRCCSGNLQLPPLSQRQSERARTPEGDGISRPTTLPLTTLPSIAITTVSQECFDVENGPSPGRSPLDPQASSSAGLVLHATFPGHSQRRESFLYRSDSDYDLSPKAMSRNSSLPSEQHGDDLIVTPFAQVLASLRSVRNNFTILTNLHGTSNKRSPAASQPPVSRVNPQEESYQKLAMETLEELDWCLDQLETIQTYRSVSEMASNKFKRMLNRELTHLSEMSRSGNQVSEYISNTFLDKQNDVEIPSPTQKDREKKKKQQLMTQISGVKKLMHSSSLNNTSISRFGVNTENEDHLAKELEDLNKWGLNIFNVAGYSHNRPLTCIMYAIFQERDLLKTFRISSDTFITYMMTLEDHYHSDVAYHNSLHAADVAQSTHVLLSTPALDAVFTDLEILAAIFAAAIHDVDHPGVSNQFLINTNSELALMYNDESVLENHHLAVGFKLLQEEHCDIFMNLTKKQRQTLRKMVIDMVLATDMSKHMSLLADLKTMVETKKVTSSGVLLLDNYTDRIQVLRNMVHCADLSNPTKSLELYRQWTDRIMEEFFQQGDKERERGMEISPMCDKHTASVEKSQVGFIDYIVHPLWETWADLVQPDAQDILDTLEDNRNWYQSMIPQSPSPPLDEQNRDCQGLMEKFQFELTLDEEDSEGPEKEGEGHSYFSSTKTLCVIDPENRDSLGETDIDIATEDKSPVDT
For `NC[C@@H]1O[C@H](c2ccccc2)Cc2c1ccc(O)c2O`, the Potency result was “inactive”.
As to `O=C(OCCN1CCOCC1)C1(c2ccccc2)CCCCC1`, the Potency result was “inactive”.
In the case of `Cc1cc2c(cc1Cl)N(C(=O)Nc1ccnc3ccccc13)CC2` it was “inactive”.
Next, `N[C@H](C(=O)O)[C@H](O)C(=O)O`: “inactive”; `O=c1[nH]c(=S)[nH]c(-c2ccccc2)c1Cc1c(O)ccc2ccccc12`: “inactive”.
In the case of `CCCCCCCC/C=C\CCCCCCCC(=O)NCCc1ccc(O)c(O)c1`, the Potency result is “inactive”.
Next, `CCCn1c(=O)c2[nH]c(-c3ccc(S(=O)(=O)O)cc3)nc2n(CCC)c1=O`: “inactive”; `COc1cc(CNC(=O)CCCCCCC(C)C)ccc1O`: “inactive”; `C/C(=C\c1ccc(C(=O)O)cc1)c1ccc2c(c1)C(C)(C)CCC2(C)C`: “inactive”.
Next, `Oc1ccc(Cn2cc[nH]c2=S)cc1`: “inactive”.
Next, `NCCNS(=O)(=O)c1cccc2c(Cl)cccc12`: “inactive”.
As to `CC(C)NC[C@H](O)COc1cccc2ccccc12`, the Potency entry was “inactive”.
On to `CCN1C(=O)C=CC1=O`, for which the Potency entry is “inactive”.
With `O=C(O)Cc1c[nH]c2ccc(O)cc12`, the Potency entry is “inactive”.
